Compound activity (PubChem)
CD11b adhes enh: CD11b/CD18-fibrinogen binding enhancement; P05107+P11215; K562 CD11b/CD18 adhesion to fibrinogen, ATPlite luminescence; activation, % at 10 µM; 0.07% of 93,000 active; AID 1499;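 active = 10 µM primary screen giving 50% or more activity, confirmed by 40% or more on retest at that dose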
Mac1 fbg inh: inhibitors of human CD11b/CD18 binding to fibrinogen | K562 CD11b/CD18 adhesion to fibrinogen, ATPlite luminescence; Mn2+ added to activate the integrin | 0.54% of 93,000 active | P05107+P11215 | inhibition, % at 10 µM;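 active = primary inhibition of 50% or more at 10 µM, then 40% or more on retest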
MRP1 act: activators of MRP-1; H69AR cells + doxorubicin, viability rescue, CellTiter-Glo; viability increase, % at 10 µM; 0.61% of 140,000 active; AID 799;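 active = viability gain under doxorubicin at or above a set limit, the compound median plus 3 SD, cut at about 4.7% in these data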;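 note: MRP-1 overexpressing cells given doxorubicin 25 µM after compound pretreatment; 18-22 h compound pretreatment then 72 h with doxorubicin before readout; 0% = doxorubicin-only wells and 100% = vehicle-treated cells without doxorubicin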
PTK2B oligo ant: blocks oligomerization of human Pyk2 in cells. Q14289. Q293 cells, Pyk2 FERM NanoBiT luminescence; active compounds read low. z-score (the deposit names both 25 µM and 10 µM). 0.83% of 99,000 active. AID 1347419;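 active = Z-score of -3 or lower, scaled per plate to the spread of control and sample wells; inactive = z-score above -3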;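 note: negative z-score means lost luminescence so less FERM oligomerization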
Target sequence (Q14289 whole entry, looked up): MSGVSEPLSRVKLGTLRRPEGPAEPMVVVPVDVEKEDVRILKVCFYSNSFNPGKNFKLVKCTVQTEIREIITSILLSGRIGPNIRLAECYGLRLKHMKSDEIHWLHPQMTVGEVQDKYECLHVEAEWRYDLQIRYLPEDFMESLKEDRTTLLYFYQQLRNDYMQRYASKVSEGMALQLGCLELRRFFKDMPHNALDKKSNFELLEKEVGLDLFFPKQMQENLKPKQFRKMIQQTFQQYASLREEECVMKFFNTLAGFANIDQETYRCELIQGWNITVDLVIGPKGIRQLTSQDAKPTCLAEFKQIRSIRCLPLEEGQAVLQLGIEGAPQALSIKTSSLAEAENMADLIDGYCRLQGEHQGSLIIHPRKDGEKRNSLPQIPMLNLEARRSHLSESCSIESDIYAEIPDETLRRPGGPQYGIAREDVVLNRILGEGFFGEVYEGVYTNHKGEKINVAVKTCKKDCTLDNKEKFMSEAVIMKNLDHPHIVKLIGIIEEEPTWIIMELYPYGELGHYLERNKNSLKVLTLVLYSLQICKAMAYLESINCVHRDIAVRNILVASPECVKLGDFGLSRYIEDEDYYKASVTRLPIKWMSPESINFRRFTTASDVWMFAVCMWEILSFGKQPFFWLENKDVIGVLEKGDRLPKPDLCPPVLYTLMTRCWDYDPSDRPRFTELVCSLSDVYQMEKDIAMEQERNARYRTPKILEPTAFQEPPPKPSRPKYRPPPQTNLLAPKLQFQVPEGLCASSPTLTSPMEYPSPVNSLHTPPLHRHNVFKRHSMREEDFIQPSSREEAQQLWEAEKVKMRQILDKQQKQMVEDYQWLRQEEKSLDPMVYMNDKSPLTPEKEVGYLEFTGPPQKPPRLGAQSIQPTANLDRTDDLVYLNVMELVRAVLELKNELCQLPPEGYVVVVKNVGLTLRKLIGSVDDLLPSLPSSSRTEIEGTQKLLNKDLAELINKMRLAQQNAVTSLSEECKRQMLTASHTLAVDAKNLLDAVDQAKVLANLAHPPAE
MRP reversal: reverses drug resistance mediated by MRP | H69AR cells + 2 uM doxorubicin, CellTiter-Glo, 72 h | differential viability (reversal), % at 10 µM | 0.04% of 85,000 active;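 active = viability drop by adding the cancer drug above about 55%, with treated viability meeting a 40% cutoff, limit read from the data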;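 note: viability without doxorubicin minus viability with 2 µM doxorubicin for each compound; larger differential means the compound sensitizes cells more to doxorubicin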
Cav3 T inh: inhibitors of human Cav3.2 T-type calcium channel; 4% of 100,000 active; O95180; Cav3.2-expressing cells, Fluo-4 calcium fluorescence FDSS; active compounds read low; B-score at 10 µM;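 active = single-dose well whose peak fluorescence ratio is a statistical outlier from its plate by either plate-standardised score or position-corrected B-score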
Numbers without * were called inactive. Compounds with a hit are over-represented: about 4.1% of the library has one in this group of screens.

Screening CCc1ccccc1N1CCN(S(=O)(=O)c2ccc(F)c(C)c2)CC1 returned CD11b adhes enh 5, Mac1 fbg inh 28, MRP1 act 3, PTK2B oligo ant -3.3*, MRP reversal 10 and Cav3 T inh -3.5.
O=C([C@H](Cc1ccccc1)NS(=O)(=O)c1ccc(Cl)cc1)N1CC[C@@]2(O)CCCC[C@H]2C1 was read as MRP1 act -2, PTK2B oligo ant -1.4, MRP reversal -18 and Cav3 T inh -3.3*.
`COC(=O)CNc1nc(-c2cccnc2)nc2ccccc12` gave CD11b adhes enh 1, Mac1 fbg inh -1, MRP1 act -3, PTK2B oligo ant -1.8, MRP reversal -2 and Cav3 T inh 0.84.
Cc1nc2c(c(=O)n1CCC1=CCCCC1)c1nc3ccccc3nc1n2/N=C/c1ccccc1 was read as CD11b adhes enh -7, Mac1 fbg inh -6, MRP1 act 0, PTK2B oligo ant -0.81 and MRP reversal -2.
For CCCCNC(=O)C1=C(N)C(C(=O)Nc2ccc(C)c(S(=O)(=O)N3CCCCC3)c2)SC1=Nc1ccc(C)cc1C (stereo unspecified) the results were CD11b adhes enh 10, Mac1 fbg inh -1, MRP1 act -5 and PTK2B oligo ant 0.78.
Cc1ccc(-c2nn(-c3ccccc3)cc2/C=N/NS(=O)(=O)c2ccccc2)cc1 was read as MRP1 act 3, PTK2B oligo ant -1.4 and Cav3 T inh -1.9.
For O=C(Nc1cccnc1)C1CC(c2ccc(Cl)c(Cl)c2)=NO1 (stereo unspecified) the results were CD11b adhes enh -1, Mac1 fbg inh -16, MRP1 act 6.0*, PTK2B oligo ant 0.97, MRP reversal 13 and Cav3 T inh -2.2.
`CCN(CC)S(=O)(=O)c1ccc2c(c1)nc(SCC(=O)NC1CC1)n2-c1ccccc1OC` gave CD11b adhes enh 3, Mac1 fbg inh 19, MRP1 act -2, PTK2B oligo ant -3.3*, MRP reversal 19 and Cav3 T inh -3.4.
CC1(C)C(C=C(Cl)Cl)C1C(=O)N1CCN(c2ccccc2)CC1 (stereo unspecified) was read as CD11b adhes enh 34, Mac1 fbg inh -13, MRP1 act -1, PTK2B oligo ant -0.17, MRP reversal 0 and Cav3 T inh -4.9*.
For Nc1nc(SCc2ccccc2)[nH]c(=O)c1-c1ccccc1 the results were CD11b adhes enh 2, Mac1 fbg inh -15, MRP1 act 1, PTK2B oligo ant 0.13, MRP reversal 15 and Cav3 T inh -2.6.
For Cc1ccc(NC(=O)C2(NC(=O)c3cccc(N4C(=O)CSC4c4ccccc4)c3)CCCCC2)cc1 (stereo unspecified) the results were CD11b adhes enh 5, Mac1 fbg inh -3, MRP1 act -2, PTK2B oligo ant -0.9 and Cav3 T inh -6.9*.
Screening COCCCNC(=O)CCc1nc2cccnc2n1Cc1ccccc1 returned CD11b adhes enh -4, Mac1 fbg inh -12, MRP1 act -1, PTK2B oligo ant 0.75, MRP reversal 7 and Cav3 T inh -0.059.
For Cc1ccccc1-c1nc(CN2CCC(C(=O)NCCC3=CCCCC3)CC2)c(C)o1 the results were CD11b adhes enh 0, Mac1 fbg inh 15, MRP1 act -3, PTK2B oligo ant 1.2, MRP reversal -30 and Cav3 T inh -7.1*.
Screening N#C/C(=C(/O)COC(=O)Cc1c[nH]c2ccccc12)c1nc2ccccc2[nH]1 returned CD11b adhes enh 36, Mac1 fbg inh -15, MRP1 act -3, PTK2B oligo ant -0.51, MRP reversal -19 and Cav3 T inh -7*.
Screening CN(C)CC(O)COc1ccc(-c2ccc(C#N)cc2)cc1 (stereo unspecified) returned CD11b adhes enh -4, Mac1 fbg inh 0, MRP1 act -2, MRP reversal 8 and Cav3 T inh 2.1.
`COc1cnn(-c2ccc(Br)cc2)c(=O)c1SCc1ccccc1` gave MRP1 act 4.
Screening COc1ccc(CN2C(=O)c3ccccc3C(/C=N\OCc3ccc(F)cc3)C2=O)cc1 (stereo unspecified) returned MRP1 act -1, PTK2B oligo ant -0.86 and Cav3 T inh -3.7*.
For COC(=O)COc1ccc(S(=O)(=O)NCc2ccncc2)cc1 the results were CD11b adhes enh -4, Mac1 fbg inh 80*, MRP1 act -1, PTK2B oligo ant 0.01 and MRP reversal 3.
`CC(=O)Nc1ccc(N2C(=O)CC(c3ccccc3)CC2=O)cc1` gave MRP1 act 0 and PTK2B oligo ant 0.13.
